Assay results reported in the supplement of paper PMC12632987.

B1: usp_38_diff_out_13_133_53 (protein)
chain: AAAEARRARALALLEEAEARVEKLIKEAEKALKEGKIDEARKYVAEAAGTLLRTRDELFDLTADDPELRREVLRRLKELTKRLDKVIDKVEKAERERFLA
B2: usp_38_diff_out_13_133_54 (protein)
chain: AAAEARREEARRLLEEAEKEIEKLLKEAEKALEEGNIDKAYEYVAKAAGLLLETRDRLFDLTRDDPELRREVLKRLKELEKKLNELIDKVEAAERERFLA
B3: usp_38_diff_out_13_133_55 (protein)
chain: AAAEAARAEAEALLAETEKRVEELLKKAKEALKAGDVETAEKYVGEAAGTLLEARDRLSDLTADDPELRREVLKRLKELEEKLNELIDEVEKALREEFLK
B4: usp_38_diff_out_13_133_56 (protein)
chain: SMAEKKREEAKKLLEETKKKVEKLLEEAEKALKEGDVEKAWEKVGEAAGTLLKARDELTDLTEDDPELRKEVLKELKKLEEKLNKLIDKVEKALREEFLK
B5: usp_38_diff_out_13_133_57 (protein)
chain: SAAEERRAEARARLAETEAEVEKLLKEAKAALKAGDIDEAEKKVGEAAGLILEARSDLFALTRDDPELRREIRRRLKELEKELDKLIDEVVEARKKEFLA
B6: usp_38_diff_out_13_133_58 (protein)
chain: SAAEERRKKALERLEEAEKKVEELLKKAEEALKEGKIEEASKYVGEAAGIIVKTRSDLMALTKDDPELRKEILKRLKELEKKLNELIDKVVEAEKKKFLA
B7: usp_38_diff_out_13_133_59 (protein)
chain: SAAEERRREAERRLAEAERRIRELLEKAKKALEEGDIDEAERYVGEAAGIILRTRSDLMALTRDDPELRRRILRRLKELEEELNELIDEVVEAEKKRFLA
B8: usp_38_diff_out_13_133_60 (protein)
chain: SAAEERRAEARRRLEEAEERVKALLKEAKAALKAGKIDEARKKVGEAAGVIVDTRSDLMALTRDDPELRREILKRLKELEKELDKLIDEVVKAEEEAFLA
B9: usp_38_diff_out_13_133_61 (protein)
chain: SAMEERRKEAREELEKAKKEIEELLKKAEEALKEGDIETAEKYVGEAAGLILDTRSDLMERTKDDPELRKEILKELKELEKKLNELIDKVVKAREEEFLK
B10: usp_38_diff_out_13_133_62 (protein)
chain: SAAEERRKEALKELEETEKKIEELLKKAKEALKEGKIEEAEKYVGEAAGLILKARSDLMAKTKDDPELRKEILKRLKELEKKLNELIDEVNEALKKKFLE
B11: usp_38_diff_out_13_133_63 (protein)
chain: SAAEERRAAARARLDAAVAEVERLLEEARRALEEGDVERAERYVGEAAGVLVRTRSELMALTRDDPELRREILRRLKELERRLEELIDEVEAARREAFLA
B12: usp_38_diff_out_13_43_64 (protein)
chain: LREKAEKALAEADAALGRAYAVSRELRDKMREVNPEDAKKLLKARKKLDEVGNALADARAALETAMILGEGVEEAIPKVQAAVAKLKAAIEEAEKLLKEV
B13: usp_38_diff_out_13_43_65 (protein)
chain: LREEAEKALAEADKALGEAYKLSQEIRDKIRESDPETAKKLVKLRKELDDAGNALADARVALELALHSGEGVEEAIAATRAAIAALKKKIAEAKKELAAL
B14: usp_38_diff_out_13_43_66 (protein)
chain: LEEEAEKVLKELDETLGEIYNLSLELRDKIRESDPETAKKLVEIKKRLDEVGNELADARRDLEIALISGEGLEEAIKKGKEKIEKAKKTIKEAKEELEKL
B15: usp_38_diff_out_13_93_67 (protein)
chain: DKEEEAKKLLEELKKFAEEKLKELEKLAKDPSVTIEELLEKYSELVSELITKHNEVKKKLDELGDEKTKKEATKITNEALLRMSEITTEALTRKQEEAEA
B16: usp_38_diff_out_13_93_69 (protein)
chain: EREERAEEIVERVERLGEELLKELEAAAADPSTTIEELLDLYSELVRRLVTATQAALAEARELGDEETVERILEISNETLLRLSELTTEALTAKAEAEAA
B17: usp_38_diff_out_13_93_70 (protein)
chain: SAEEKIKKLIEETKEKAKKKLEEMEEKVEAGELDVEEVLEEYSELMKYIVETHNEIEKLAKENGLEELLKEANKEFNELINETTEKVTEMLEKVAERQLA
B18: usp_38_diff_out_13_93_71 (protein)
chain: STEEEIERLVEEAEERARRELEEMREEVEAGKLNVEEVLERSSELFRWLVEKYNEIKKLAKEAGLEELLKEAEERFNELINKATEEVTEMLEKVAERELA
B19: usp_38_diff_out_13_93_72 (protein)
chain: SAEEEIEKILKEVEEEAEKELEELEKEVAAGRLTVEEVLRRAGELFSYIVKKHQEIEKIAKENGLEALLKEATEKVNELINKVTERVTAMLERVAARQLA
B20: usp_38_diff_out_13_93_73 (protein)
chain: DPAEELRREAEELIEELRRRTDELVARLEAGEITIEEALARFSELMDEAAERLRELIARAEALGLEALAREIRRRVLEAMVEATERLGAALERAAEREAA
B21: usp_38_diff_out_13_93_74 (protein)
chain: DLEARVEALLAAQEAEADALAAELAARAAAGEITVEEILERSSALADRIAEETRRAVAELEAAGEAALARRLRERTAEILLRLTERVGAILEELAAREAA
B22: usp_38_diff_out_13_93_75 (protein)
chain: SLEDEAAALLAEIRAEAEALAAELEALAEAGKITIEEVLERTSALVDRIAERTRAMVARLRAAGLEALARRLEEEVNRILLDLTERVGRILERLAEREAA
B23: usp_38_diff_out_13_93_76 (protein)
chain: TLEEKAEALLAEIRKRAEELLKELKKLAEEGKITIEEVLERSSKLFDEIAERTRAMVAELRAAGKEALAERVEKEVNEIILKATEGVGKILEFLAEKEAA
B24: usp_38_diff_out_13_93_77 (protein)
chain: SLEEKAKALLAEIEARAKALLEELEELAERGEITIEEVLERSSALFDEIAAETRAMVAELEAAGKKALAEELKKKVNEIILDATEGIGKILERLAEREAA
B25: usp_38_diff_out_14_2_100 (protein)
chain: GEEELKAATDATLKTLDAAIKEAKELKKEVEEDPSKAEEARKRLFEAWDKAADAVGALAKLMEEHKELRELNKEAVEKVNKRITELTKVALEALELAAKA
B26: usp_38_diff_out_14_2_101 (protein)
chain: AEEEIKKKKEETLKKLEEGIERLKKLKEEVKKDPSLAEKARKEAFEIHDEVADKVGELHKLILKNPELKELNKKAIKEVNEKLTEFTEALLEALEEAAAA
B27: usp_38_diff_out_14_2_102 (protein)
chain: AEAEIEKATEETLAVLEEAIKKFEELEKEVEEDPSKAEEAFERILEEWDRAADAVGALARLLEAHPEVRETRKKAVAEVNEALTRLTEKATRALEKAAEA
B28: usp_38_diff_out_14_2_104 (protein)
chain: AKATIEAATAAALKAIDDGKKRLEELTKKVKEDPSKAEEAREEILAVWDEVGDAVGALAATLRANPAERATNKAATAEVNKALTEFTKKALEALEVAEEA
B29: usp_38_diff_out_14_2_105 (protein)
chain: GEEEIKKATDKTLKKLEEATKKFKELKEKVKKDPSLAEEARKEAFKAWDEAGDAVGALAKLIEENKEHRATNKEATEKVNKALTEYTKAVLELLEEIAEA
B30: usp_38_diff_out_14_2_106 (protein)
chain: GEEEIKKATEETLKAIKEAIEKAKELKEKVKKDPSLAEEARKELFEAHDKVGDKVGALAKLIEEHKEYRETNKKAVKEVNEALKEYTEAVLELLEEIAEA
B31: usp_38_diff_out_14_2_107 (protein)
chain: AKEEIKKKTEETLKALDEAIKAAKKLKEEVKKDPSLAEKARKELFKLWDEVGDKVGELAKLLEENKEERETNKEAVEKVNEALTKFTKAVLEALEEIEKA
B32: usp_38_diff_out_14_2_108 (protein)
chain: AADKIKAATDATLAALEAAIAKAKELKERVKKDPSLAEEARKELFEAWDAVGDKVGALAKLLEENKAERATNKKATAEVNKALTEYTKAVLEALEEIAKA

Target: T1, USP38, Q8NB14
T1 chain: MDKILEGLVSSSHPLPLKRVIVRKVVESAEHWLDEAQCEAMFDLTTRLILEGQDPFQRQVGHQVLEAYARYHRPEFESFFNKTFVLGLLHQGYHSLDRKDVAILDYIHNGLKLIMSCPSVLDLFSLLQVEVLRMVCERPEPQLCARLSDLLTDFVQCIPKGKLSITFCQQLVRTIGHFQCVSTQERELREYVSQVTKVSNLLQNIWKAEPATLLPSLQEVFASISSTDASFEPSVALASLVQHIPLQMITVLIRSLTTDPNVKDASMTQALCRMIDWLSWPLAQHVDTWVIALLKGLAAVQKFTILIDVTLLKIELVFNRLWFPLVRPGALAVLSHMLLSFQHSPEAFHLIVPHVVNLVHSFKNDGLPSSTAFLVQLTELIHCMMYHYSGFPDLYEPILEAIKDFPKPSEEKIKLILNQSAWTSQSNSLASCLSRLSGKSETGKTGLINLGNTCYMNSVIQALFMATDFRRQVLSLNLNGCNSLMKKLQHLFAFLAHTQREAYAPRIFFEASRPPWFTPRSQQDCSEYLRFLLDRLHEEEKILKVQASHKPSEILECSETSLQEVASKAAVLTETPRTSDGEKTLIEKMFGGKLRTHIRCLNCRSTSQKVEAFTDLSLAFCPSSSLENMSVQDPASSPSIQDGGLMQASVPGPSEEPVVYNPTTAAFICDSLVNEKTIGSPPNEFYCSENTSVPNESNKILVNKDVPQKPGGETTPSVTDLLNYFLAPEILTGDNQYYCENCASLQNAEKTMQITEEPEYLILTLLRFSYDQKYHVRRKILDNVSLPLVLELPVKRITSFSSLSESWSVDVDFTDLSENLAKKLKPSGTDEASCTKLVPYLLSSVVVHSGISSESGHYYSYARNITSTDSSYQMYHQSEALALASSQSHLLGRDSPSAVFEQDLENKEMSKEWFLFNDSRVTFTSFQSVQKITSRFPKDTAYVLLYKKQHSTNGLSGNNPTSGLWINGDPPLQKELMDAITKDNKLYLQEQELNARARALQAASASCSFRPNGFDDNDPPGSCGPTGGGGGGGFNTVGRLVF
Experiment: median log2 fold change of GCK-ALFA target abundance (FLAG IP / Myc IP barcode read proportion) (log2 ratio); each designed protein is fused to an ALFA-tag nanobody in HEK293 cells to bring the named protein to FLAG-tagged glucokinase (GCK); Myc marks an untargeted standard; higher = target protein stabilised (more abundant)
Conditions: target protein: 3xFLAG-MCP-GCK-ALFA reporter; HEK293 landing pad (RPLP)
How it was run: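 HEK293 landing-pad cells received a recombined binder library fused to the ALFA nanobody and were induced with 2 μg mL^−1 doxycycline, then transfected with a plasmid encoding a FLAG-tagged target and a Myc-tagged standard. Lysates were collected after 48 h for anti-FLAG and anti-Myc immunoprecipitation, and the circular RNA barcodes were reverse transcribed, amplified and sequenced. Target abundance for each binder is the median log2 ratio of FLAG to Myc barcode read proportions. Barcodes had to reach a proportion of at least 10^−7 in both replicates, each binder needed at least 3 barcodes per replicate, a pseudocount of 10^−6 was applied, and the two replicates were pooled.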

Binder | median log2 fold change
B1 | 0.000412
B2 | -0.102
B3 | 0.299
B4 | -0.0894
B5 | 0.0932
B6 | 0.217
B7 | 0.136
B8 | -0.0799
B9 | 0.145
B10 | 0.147
B11 | 0.0626
B12 | -0.253
B13 | 0.148
B14 | 0.341
B15 | 0.158
B16 | -0.38

Binder | median log2 fold change
B17 | -0.785
B18 | -0.429
B19 | -0.469
B20 | -0.395
B21 | 0.136
B22 | 0.213
B23 | 0.124
B24 | -0.0527
B25 | -0.611
B26 | 0.0029
B27 | -0.0129
B28 | 0.0445
B29 | -0.792
B30 | -0.23
B31 | -0.442
B32 | -0.78
